Out of some 3,400 compounds screened, about 840 (25%) were called active. Roughly 11% stayed inconclusive and do not appear here. A selection follows. Measured potencies and affinities stand elsewhere. Values without a mark were called inactive.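 How the source made its calls: active means fitted half-maximal concentration of signal decrease at or below twice the sample's top tested concentration; inconclusive means flat curve between -70 and -30 percent, or poor fit; inactive means flat within 30 percent, signal rise, or potency above limit.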
Experiment: T. gondii growth inhibition with IFN-gamma, dose response, cell-based, ME49Luc, HeLa, luciferase, 72 h (AID 1259418)
Settings: T. gondii ME49Luc in IFN-y HeLa, stronger effect = lower value, -100% = high-dose IFN-γ control wells; at 19.5 µM unless noted

| Structure (SMILES) | max activity |
| --- | --- |
| COC(=O)C1CC23C=CNC4CCC5(c6ccccc6NC15C2C)C43 (stereo unspecified) | 26.5% [at 10 µM] |
| COc1ccc(-c2nc3c(s2)CN(S(=O)(=O)c2ccc(F)cc2F)CC3)cc1 | 13% [at 5 µM] |
| COC(=O)c1cccc(NC(=O)Nc2ccc(-c3nc(-c4cc(C)ccc4C)co3)cc2)c1 | 11.4% [at 5 µM] |
| CCc1cc(C2CCCN2C(=O)Cn2nc(C(F)(F)F)cc2C)on1 (stereo unspecified) | -8.33% [at 5 µM] |
| Cc1ccccc1-c1nc(CN2CCN(C(=O)Nc3cccc(C)c3C)CC2)c(C)o1 | -5.68% [at 2.6 µM] |
| COCCCNC(=O)Cn1c(=O)c(S(=O)(=O)c2ccccc2)cc2cc(C)ccc21 | 5.8% [at 2.6 µM] |
| Cc1ccc(NC(=O)Nc2ccc(-c3nc(-c4cccc(Br)c4)co3)cc2)cc1 | 18.1% [at 0.16 µM] |
| COc1ccc(NC(=O)N2CCc3nc(-c4ccccc4)sc3C2)c(OC)c1 | 19.6% [at 10 µM] |
| Cc1ccc(-c2ccc(OCCNC(=O)c3sc(-c4ccccc4)nc3C)nn2)cc1 | 10.9% [at 2.6 µM] |
| Cc1cc(C2CCCN2C(=O)c2cc(C(F)(F)F)nn2C)on1 (stereo unspecified) | 8.24% [at 1.35 µM] |
| Cc1nc(-c2ccc(F)cc2)sc1-c1ccc(SCc2ccccn2)nn1 | 11.9% |
| Cc1ccccc1NC(=O)N1C[C@H]2C[C@H](C(=O)NC3CCC3)[C@@H](C1)O2 | 41.9% |
| Cc1ccc(-c2coc(-c3ccc(NC(=O)Cc4ccccc4C)cc3)n2)cc1 | 19% |
| COc1ccc(NC(=O)Nc2ccc(-c3nc(-c4ccc(C)cc4C)co3)cc2)cc1 | -20.8% [at 0.16 µM] |
| COc1cc(OC)cc(C(=O)Nc2ccc(-c3nc(-c4cc(C)ccc4C)co3)cc2)c1 | 19.3% [at 0.16 µM] |
| COc1cc(NC(=O)Nc2ccc(-c3nc(-c4cc(C)ccc4C)co3)cc2)cc(OC)c1 | 6.94% [at 0.08 µM] |
| COc1ccc(C(=O)Nc2ccc(-c3nc(-c4ccc(C)cc4C)co3)cc2)cc1 | 25.2% [at 0.35 µM] |
| COc1ccc(-c2nc3c(s2)CN(S(=O)(=O)c2ccc(C(C)(C)C)cc2)CC3)cc1 | 5.19% |
| COc1ccc(-c2nc(Nc3ccccc3C)c3ccccc3n2)cc1 | -9.66% [at 10 µM] |
| COc1ccc(CCNc2ncnc3c2cnn3-c2ccccc2)cc1OC | 24.5% [at 5 µM] |
| CCSc1ccc2c(c1)N(CCCN1CCN(C)CC1)c1ccccc1S2 | 26.9% |

Reference: PubChem BioAssay AID1259418 (Broad Institute, 2018)
